# From PubChem
# IL1B secr inh – qHTS for Inhibitors of Inflammasome Signaling: IL-1-beta AlphaLISA Primary Screen. 4.7% of 360,000 active. activity change, % at 57.5 µM. AID 743279, 2014. THP-1 LPS/ATP IL-1B secretion, AlphaLISA, 16 h; active compounds read low; in the data active = activity change below about -50%; inconclusive = mostly about -30% to -49%
#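 THP-1 cells pretreated 1 hr with compounds (up to 57.5 uM final), then stimulated with LPS (250 ng/mL final) plus ATP (1.25 mM final); secreted IL-1B measured by AlphaLISA after 16 hr, decreased signal indicating inhibition.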
# DT40 TDP1 no CPT – qHTS for Inhibitors of human tyrosyl-DNA phosphodiesterase 1 (TDP1): qHTS in cells in absence of CPT. DT40 Tdp1-/- hTDP1 cells, no CPT, ATP luminescence, 48 h. 15% of 420,000 active. Potency, µM (doses to about 46.2 µM), without a hit: at the top dose activity change, negative = growth inhibition, hits mostly inhibitors. AID 686978, 2013; note: potency is the fitted concentration of half-maximal effect; nearly all actives have a fitted effect of over 55% in size
#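 Readout: luminescence from CellTiter-Glo after 30 min in the dark at RT. Cells: DT40 Tdp1-/- with stable hTDP1, 400/well. Exposure: compounds alone, ≥48 hr, 37 °C.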
# DT40 TDP1 CPT – qHTS for Inhibitors of human tyrosyl-DNA phosphodiesterase 1 (TDP1): qHTS in cells in presence of CPT; Potency, µM (top dose mostly 46.2 µM), for the others: at the top dose activity change, negative = growth inhibition, most hits filed as inhibitors; 12% of 420,000 active; chicken DT40 Tdp1-/-;hTDP1 cells + 20 nM CPT, ATP luminescence, 48 h; AID 686979, 2013; note: potency is the fitted concentration of half-maximal effect; nearly all actives have a fitted effect of over 55% in size
#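 Cell growth measured by CellTiter-Glo luminescence after a minimum 48 h, 37 C compound exposure with 20 nM CPT in Tdp1-knockout DT40 cells stably expressing hTDP1, seeded 400/well; qHTS titration format.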
# ELG1 repair inh – qHTS screen for small molecules that inhibit ELG1-dependent DNA repair in human embryonic kidney (HEK293T) cells expressing luciferase-tagged ELG1 | HEK293T ELG1-luciferase reporter, luminescence, 16 h; DNA damage induced by 5-fluorouridine | Potency, µM (titrated, usually from 46.1 µM), inactives show at the top dose activity change, negative = inhibition, actives largely listed as inhibitors | 2.3% of 330,000 active | AID 504467, 2011; note: potency is the fitted concentration of half-maximal effect; nearly all actives have a fitted effect of over 55% in size
#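 Cells (2,000 per well) received 5-fluorouridine plus test compound or DMSO and were incubated 16 hr at 37 °C, 5% CO2. Luciferase activity was read by luminescence 30 min after ONE-Glo addition; signal suppression marked inhibition of damage-induced ELG1 function.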
# RORg inh – qHTS for inhibitors of ROR gamma transcriptional activity. Nuclear receptor ROR-gamma (Mus musculus), P51450. Drosophila S2 Gal4-RORgamma UAS-luciferase reporter, 20 h. Potency, µM (doses to about 53.6 µM), for inactives: at the highest dose activity change, negative = inhibition, actives largely listed as inhibitors. 5.4% of 310,000 active. AID 2551, 2010; note: potency is the fitted concentration of half-maximal effect; nearly all actives have a fitted effect of over 60% in size
# Target sequence (P51450 whole entry, looked up, the tested form may be a part): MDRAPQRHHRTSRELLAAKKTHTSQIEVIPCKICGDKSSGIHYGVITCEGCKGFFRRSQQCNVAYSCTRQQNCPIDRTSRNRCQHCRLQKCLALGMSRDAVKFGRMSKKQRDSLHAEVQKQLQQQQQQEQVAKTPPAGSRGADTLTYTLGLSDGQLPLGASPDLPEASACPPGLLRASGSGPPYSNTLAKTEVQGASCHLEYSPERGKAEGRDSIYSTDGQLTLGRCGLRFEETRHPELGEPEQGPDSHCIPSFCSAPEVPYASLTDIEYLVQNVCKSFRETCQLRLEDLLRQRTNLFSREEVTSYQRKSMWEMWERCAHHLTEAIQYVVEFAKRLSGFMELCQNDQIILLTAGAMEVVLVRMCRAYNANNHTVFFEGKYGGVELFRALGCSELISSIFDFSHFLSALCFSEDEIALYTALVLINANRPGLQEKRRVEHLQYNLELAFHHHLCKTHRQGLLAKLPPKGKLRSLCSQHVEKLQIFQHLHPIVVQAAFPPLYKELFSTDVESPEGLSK
#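 Stable Schneider cell line, Gal4 DNA-binding domain fused to ROR gamma, UAS-luciferase. Cmpd 1 hr RT → CuSO4 700 uM final → 20 hr RT → luciferase reagent 10 min → luminescence.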
# VP16 counter – VP16 counterscreen qHTS for inhibitors of ROR gamma transcriptional activity; Drosophila S2 Gal4-VP16 UAS-luciferase, luminescence, 20 h; Potency, µM (series often up to 53.6 µM), without a hit: top-dose activity, negative = inhibition, actives largely listed as inhibitors; 3.5% of 310,000 active;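 note: Gal4-VP16 expression switched on by copper sulfate through the metallothionein promoter; potency is the fitted concentration of half-maximal effect; nearly all actives have a fitted effect of over 50% in size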
# * = called active by the depositor; i = inactive; ? = inconclusive; . = not tested or not shown; [ ] = dose if it differs, or a comment. Sampled rows, rich in hits. Any-hit rate of the full collection: about 21%. Unless noted, calls come from the whole dose curve; as a rule, active = well fitted curve in the direction sought with a large enough effect; inconclusive = small, poorly fitted or top-dose-only effect, or another doubt; inactive = no such curve, though single readings can be large; an effect the other way counts as inactive or inconclusive. % is set by controls: 0 for no effect and ±100 for the full control effect.
SMILES,IL1B secr inh,DT40 TDP1 no CPT,DT40 TDP1 CPT,ELG1 repair inh,RORg inh,VP16 counter
CCc1ccc(NC(=O)C(CC)n2c(=O)c(-c3ccccc3NC(C)=O)nc3ccccc32)cc1 (configuration not stated),.,23.1µM*,23.1µM*,.,.,.
CN(C)CCCNC(=O)C[C@H]1C[C@H](C(=O)N2CCCCC2)[C@@]2(C)c3[nH]c4ccc(Cl)cc4c3CCN2C1=O,-11.8,?,?,19.9%,.,.
C[C@@H]1CN([C@@H](C)CO)C(=O)CCCn2nncc2CO[C@@H]1CN(C)C(=O)CCC(F)(F)F,26.4,-21.2%,-10.5%,.,.,.
O=S(=O)(c1ccc(NC(=S)NCc2ccc(F)cc2)cc1)N1CCOCC1,-2.2,?,?,-7.0%,-4.3%,-0.9%
Cc1ccc(S(=O)(=O)N2C[C@H]3C(=O)C[C@@H](c4cccc(Cl)c4)N(S(=O)(=O)c4ccc(C)cc4)[C@H]3C[C@H]2c2ccccc2)cc1,26.0,-7.6%,-1.9%,.,.,.
O=S(=O)(c1ccc(Cl)cc1)c1nc(-c2ccccc2Br)oc1NCc1ccccc1,.,13µM*,?,.,.,.
COc1cccc(-c2nc(CS(=O)(=O)CC(=O)NC3CCCc4ccccc43)c(C)o2)c1 (configuration not stated),-10.3,18.4µM*,23.1µM*,?,-3.1%,2.7%
Cc1cc(C)cc(OCC(=O)NCC(c2ccc(Cl)cc2)N2CCCCC2)c1 (configuration not stated),.,16.4µM*,20.6µM*,.,.,.
COc1ccc(C(=O)NCCn2cc(SCC(N)=O)c3ccccc32)cc1,0.0,6.5%,0.8%,?,-5.6%,-0.4%
CCn1cc(C(=O)O)c(=O)c2cc(F)c(N3CCN(S(=O)(=O)c4ccc5c(c4)OCCO5)CC3)cc21,34.8,?,20.6µM*,-2.7%,-3.6%,-6.7%
Cc1cc(C)c(NC(=O)C(C)n2c(=O)cc(-c3ccccc3)c3c(C)nn(C)c32)c(C)c1 (configuration not stated),.,9.1%,-9.8%,.,.,.
C(=C\c1ccnc2ccccc12)/c1ccc(N2CCN(c3ccc(/C=C/c4ccnc5ccccc45)cc3)CC2)cc1,.,6.31µM*,5.01µM*,.,.,.
CCCSC1=N/C(=C\c2ccc([N+](=O)[O-])o2)C(=O)S1,-7.0,?,20.6µM*,4.1%,2.3%,17.0%
COc1ccccc1C1CN(CCNC(=O)c2ccc3c(c2)OCCO3)Cc2ccccc2O1 (configuration not stated),.,?,12.2%[9.04 µM],.,.,.
COC(=O)c1c(C)[nH]c(C(=O)OCC(=O)c2ccc(C)s2)c1C,-71.9*,?,?,?,.,.
CC(C)(C)OC(=O)N1CCC(C(=O)Nc2ccc(C(=O)NC3CC3)cc2)CC1,11.2,1.0%,2.3%,.,.,.
Cc1cc(N/N=C\c2ccccc2)nc(-c2ccccc2O)n1,?,?,?,?,29.9%,?
COc1ccc(CNC(=O)CSc2cc(=O)n(C)c3ccccc23)cc1,-23.1,16.4µM*,?,29.3%,0.4%,-3.5%
CC(C)N1CCC(C)(C(=O)Nc2cccc3c2CCCC3)C1 (configuration not stated),0.0,-22.7%,-14.6%,.,.,.
CCN(CC)C(=O)c1cccc(-c2csc(C(C)(NC(C)=O)c3ccccc3)n2)c1 (configuration not stated),-4.5,?,?,.,.,.
CCOC(=O)NC(=S)Nc1ccc(C(C)(C)C)cc1,17.1,?,?,?,2µM*,10µM*
COc1ccc(NC(=O)NNC(=O)COc2ccc(Cl)cc2C)cc1OC,i,-15.3%,-7.9%,-2.2%,-1.0%,-10.1%
CCN(Cc1ccccc1)C(=O)CN1C(=O)COc2ccc(S(=O)(=O)NC3CCCC3)cc21,-1.5,?,16.4µM*,1.7%,5.8%,-1.1%
C[C@]12C(=O)N(c3ccc(F)cc3)C(=O)N1[C@H]1c3ccccc3OC[C@@H]1[C@H]2c1ccccc1,23.6,?,-27.8%,-13.6%,.,.
CCOc1ccc(NC(=O)CCC(=O)N2CCSc3ccccc32)cc1,0.0,16.4µM*,16.4µM*,?,4.1%,-3.4%
SMILES,IL1B secr inh,DT40 TDP1 no CPT,DT40 TDP1 CPT,ELG1 repair inh,RORg inh,VP16 counter
CCC1CN(C(=O)N2CCC(C(=O)NCCN(CC)CC)CC2)c2cc(C)ccc2O1 (configuration not stated),.,-19.8%,-12.7%,.,.,.
COc1ccc(C=NNC(=O)CCCCC(=O)NN=Cc2ccc(OC)cc2)cc1,23.5,?,-12.3%,.,.,.
COc1cccc2cc(C(=O)Nc3ccccc3C)/c(=N/O)oc12,21.3,16.4µM*,16.4µM*,?,0.5%,1.0%
Cc1ccc(N2C(=O)CSC23C(=O)N(CC(=O)NCCc2ccccc2)c2ccccc23)cc1 (configuration not stated),.,-6.2%,-21.9%,.,.,.
COc1ccc(OC)c(N(C)S(=O)(=O)c2ccc3c(c2)NC(=O)CC(=O)N3)c1,.,-10.6%,0.2%,.,.,.
COC(=O)c1sccc1NC(=S)Nc1cc(OC)ccc1OC,21.1,4.3%,20.0%,-7.8%,11.2µM*,?
Cc1ccc(-c2nc(NCC3CCCO3)sc2C)cc1 (configuration not stated),-3.2,-27.0%,?,?,11.2µM*,-9.9%
OCCN1CCN(CC(O)COc2ccc3ccccc3c2)CC1 (configuration not stated),-2.1,-26.1%,-9.4%,1.4%,-4.2%,-7.9%
CC1C/C(=N\Nc2ccc(S(N)(=O)=O)cc2[N+](=O)[O-])CC(C)(C)C1 (configuration not stated),-79.2*,?,?,1.9%,?,?
CCOC(=O)c1cnc(SCc2ccc(C)cc2)nc1N,-11.9,-9.5%,-13.9%,?,22.7%,0.2%
Cc1c(N2C(=O)/C(=C/c3cccc4ccccc34)SC2=S)c(=O)n(-c2ccccc2)n1C,-79.9*,-16.8%,?,.,.,.
COCCCNC(=O)c1cccc2c(-c3cccc(C(N)=O)c3)coc12,20.0,13µM*,?,.,.,.
CCOC(=O)c1c(C)[nH]c(C)c1S(=O)(=O)NCC(=O)Nc1cccc(Cl)c1,.,-14.8%,?,.,.,.
Cc1ccc(S(=O)(=O)Nc2cccc(S(=O)(=O)N3CCCC3)c2)cc1C,4.2,?,?,-6.5%,.,.
CCOC(=O)C1=CC[C@H]2c3c(c4ccccc4n3C)C[C@H]1N2C,2.5,?,29.1µM*,?,.,.
COc1ccc(-c2csc(NC(=O)c3ccccc3NS(=O)(=O)c3ccc(C)cc3)n2)cc1,-21.3,14.6µM*,?,13µM*,35.4%[10 µM],?
